Measurements from PubChem BioAssay AID652104 (National Center for Advancing Translational Sciences (NCATS), 2013).
Out of some 410,000 compounds screened, about 7,200 (1.8%) were called active. Where a call stands in place of a potency, no number is given. About 7% were inconclusive and are not listed. Calls follow the shape of the dose curve; as a rule, active = well fitted activation curve with a large enough effect; inconclusive = small, poorly fitted or top-dose-only effect, or another doubt; inactive = no such curve, though single readings can be large or run the other way. The sample as a whole holds a higher share of actives than the screen did.
Potency is read from the fitted curve at half-maximal effect.

Assay: qHTS of TDP-43 Inhibitors; also: nearly all actives have a fitted effect of over 50% in size
Details: TDP-43 expressing yeast growth rescue, BacTiter-Glo, 24 h; series mostly up to 46.1 µM
Outline: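 Cell-based yeast growth screen: TDP-43 expression induced in galactose, inoculum OD600=0.02 after raffinose pregrowth to mid-log. Read-out BacTiter-Glo luminescence at 24 hr, 30 deg C; inhibition of toxicity seen as signal increase.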
With `Cc1nc(NC(=O)C2CCCCC2)sc1C` the Potency was 12.6 µM (active).
In the case of `CCOC(=O)N1CCN(c2cc(C)c([N+](=O)[O-])cc2F)CC1`, the Potency is reported as “inactive”.
With `CCOc1ccccc1NC(=O)CN1CCN(S(=O)(=O)c2ccc(Br)cc2)CC1` the growth rescue (activation) was 0% [at 9.22 µM] (inactive).
With `COc1ccc(NC(=O)c2cc3cc(C)ccc3n2C)cc1` the growth rescue (activation) was 2.24% [at 9.22 µM] (inactive).
With `Cc1cccn2c(=O)c(C(=O)NC(C)c3ccccc3)cnc12` (configuration not stated) the Potency was “inactive”.
For `Cc1ccc2nc(/C(C#N)=C/c3ccc(-c4ccc(C(=O)OC(C)C)cc4)o3)[nH]c2c1`, the Potency was “inactive”.
For `CCCc1ccc(OCC(=O)NNC(=S)NC(=O)c2ccco2)cc1`, the Potency was 3.98 µM (active).
In the case of `COc1ccc(Br)cc1CNC(=O)c1cc(=O)[nH]c2ccc(S(=O)(=O)N3CCCC3)cc12`, the Potency is reported as “inactive”.
In the case of `O=c1[nH]snc1-c1c(Cl)cccc1Cl`, the Potency is reported as 17.8 µM (active).
With `COc1ccccc1NC(=O)CCC(=O)N1CC(C)Oc2ccc(C)cc21` (configuration not stated) the Potency was “inactive”.
With `COc1ccc(NC(=O)CSc2nccn2C2CCCC2)cc1OC` the Potency was “inactive”.
For `CCc1ccccc1NC(=O)CSc1nnc(-c2ccccc2)c(-c2ccccc2)n1`, the Potency was “inactive”.
In the case of `O=C(O)c1ccc(CSc2nc3cccnc3n2Cc2cccc(F)c2)cc1`, the Potency is reported as “inactive”.
With `CCc1cc2c(cc3c(=O)n(CC(=O)NCCc4ccc(OC)c(OC)c4)ncn32)s1` the Potency was “inactive”.
For `CCOc1ccccc1Oc1cn[nH]c1-c1ccc(OC)cc1O`, the Potency was 22.4 µM (active).
For `Cc1ccc(Cl)cc1N(C)C(=O)C1CCCN(c2ncnc3onc(-c4ccc(F)cc4)c23)C1` (configuration not stated), the Potency was 35.5 µM (active).
In the case of `COc1ccccc1N1CCN(S(=O)(=O)CCNC(=O)COc2ccc(F)cc2)CC1`, the Potency is reported as “inactive”.
For `COc1ccc(C2CC(c3cccs3)=Nc3ccccc3S2)cc1OC` (configuration not stated), the Potency was “inactive”.
In the case of `COc1ccc2c(CC(=O)NNC(=O)c3ccccc3F)coc2c1`, the Potency is reported as “inactive”.
For `COc1cc(NC(=O)c2nn(-c3ccc(C)cc3)c(=O)c3c2c2ccccc2n3C)cc(OC)c1OC`, the Potency was “inactive”.
For `Cc1ccc(N(CC(=O)NCC(C)c2ccccc2)S(=O)(=O)N(C)C)cc1` (configuration not stated), the Potency was “inactive”.
For `Cc1ccc(-n2ncc3c(=O)n(Cc4cccc(C(F)(F)F)c4)cnc32)cc1C`, the Potency was “inactive”.
In the case of `COc1ccccc1N1CCN(C(=O)CSc2ncnc3c2cnn3-c2ccc(C)c(C)c2)CC1`, the Potency is reported as “inactive”.
In the case of `COc1ccc(NC(=O)N2CCCn3nc(C)cc32)cc1OC`, the Potency is reported as “inactive”.
For `CC(C)(C)NC(=O)Cn1cnc2cc([N+](=O)[O-])ccc2c1=O`, the Potency was “inactive”.
In the case of `Cc1ccc(NC(=O)CN2C(=O)CC(C)Sc3ccccc32)c(C)c1` (configuration not stated), the Potency is reported as 17.8 µM (active).
In the case of `COc1ccc(CNC(=O)CCc2c(C)nn(-c3ccc(N4CCCC4)nn3)c2C)cc1`, the Potency is reported as “inactive”.
